Assay outcomes as filed in PubChem BioAssay.
Compounds with a hit are over-represented: about 2.9% of the library has one in this group of screens.
EP2 modulator: EP2 receptor (human) modulation; P43116; EP2-expressing cells, cAMP HTRF FRET, PGE2 co-stimulation; induction, % at 25 µM; 260,000 tested, 0.83% active; AID 940;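 active = compounds whose cAMP rise, as percent of the full-agonist control response, exceeds 60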;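 note: rat C6 glioma line stably carrying human EP2 under a CMV promoter; the protocol text gives 20 µM as final concentration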
PG9 Ab binder: PG9 antibody binding by small molecule; TR-FRET gp120-PG9 antibody binding; inhibition, % at 6.7 µM; 360,000 tested, 0.43% active; AID 624416; in the data active = inhibition above about 8.5%
NR1D1 modulator: modulators of human Rev-erb alpha DNA binding; Rev-erbα–FITC-DNA binding, fluorescence polarization, 90 min; activity, % at 10 µM; 370,000 tested, 0.79% active;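 active = activity above about 14%, limit read from the data; passing the limit was not always enough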
Target sequence (P20393 whole entry, looked up): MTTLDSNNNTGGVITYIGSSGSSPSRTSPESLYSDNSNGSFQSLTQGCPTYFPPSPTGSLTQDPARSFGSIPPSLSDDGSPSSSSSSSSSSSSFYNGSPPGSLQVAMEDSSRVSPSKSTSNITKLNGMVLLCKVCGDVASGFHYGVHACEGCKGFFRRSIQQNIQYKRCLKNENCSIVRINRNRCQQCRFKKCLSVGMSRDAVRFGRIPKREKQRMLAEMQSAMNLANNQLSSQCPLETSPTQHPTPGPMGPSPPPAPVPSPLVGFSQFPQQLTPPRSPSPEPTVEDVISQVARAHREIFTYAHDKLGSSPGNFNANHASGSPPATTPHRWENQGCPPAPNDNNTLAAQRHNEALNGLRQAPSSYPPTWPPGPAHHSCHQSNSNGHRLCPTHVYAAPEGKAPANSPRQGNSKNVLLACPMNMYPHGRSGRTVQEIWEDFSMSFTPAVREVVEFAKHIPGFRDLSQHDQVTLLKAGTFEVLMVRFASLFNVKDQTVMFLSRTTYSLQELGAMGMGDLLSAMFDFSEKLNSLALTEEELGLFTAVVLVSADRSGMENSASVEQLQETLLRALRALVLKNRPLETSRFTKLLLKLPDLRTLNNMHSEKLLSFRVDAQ
EP2 antag: inhibitors of human EP2 prostaglandin E2 receptor; P43116; 260,000 tested, 0.52% active; C6 glioma cells expressing human EP2, cAMP TR-FRET; cells stimulated with saturating PGE2; inhibition, % at 25 µM;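 active = percent inhibition above 40 after rounding to a whole number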;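 note: rat C6 glioma host cells with rolipram phosphodiesterase inhibitor present; the protocol text gives 20 µM as final concentration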
RAM inhibit: yeast RAM network inhibition | S. cerevisiae dse1pr::URA3 reporter, 5-FOA growth OD615, 2 d; analog-sensitive cbk1-as2 kinase mutant strain | inhibition, % at 50 µM | 190,000 tested, 1.8% active | AID 868;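 active = inhibition above a set limit, 3 SD over mean compound inhibition, cut at about 8.4% in these data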;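 note: inhibition rescues growth on 5-FOA so higher OD means more RAM inhibition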
SKN-1 block: C. elegans SKN-1 inhibition; C. elegans VP596 Pgst-4::GFP/RFP ratio, acrylamide-induced, 24 h; inhibition, % at 21.8 µM; 360,000 tested, 0.49% active;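 active = interference check ratio from 0.5 to 1.5 plus GFP to RFP signal ratio inhibition reaching or exceeding a fixed threshold, cut at about 30% in these data, passing the limit was not always enough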
NR1D1 mod conf: Rev-erb alpha (human) modulation, hit confirmation; shares compounds with NR1D1 modulator; Rev-erb alpha FITC-DNA binding, fluorescence polarization, 90 min; activation, % at 25 µM; 3,000 tested, 61% active;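 active = activation at or above a set limit, or at least 3 SD above the negative control mean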
RORg DNA counter: affects RORgamma DNA binding in a Rev-erb alpha counter-screen | shares compounds with NR1D1 modulator | 910 tested, 8% active | purified RORgamma protein-FITC-DNA binding, fluorescence polarization | IC50, µM;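 active = Compounds whose fitted half-maximal concentration for disrupting protein-DNA binding is below 10 micromolar; the record names Rev-erb in its text, so the target is in doubt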
Numbers stand for hits; n = inactive; x = not tested or not shown.

SMILES | EP2 modulator | PG9 Ab binder | NR1D1 modulator | EP2 antag | RAM inhibit | SKN-1 block | NR1D1 mod conf | others
COc1cccc(NS(=O)(=O)CC23CCC(CC2=O)C3(C)C)c1 (stereo not drawn) | n | n | n | n | n | n | x
Cc1c(/C(O)=C2/C(=O)C(=O)N(CCN3CCOCC3)C2c2cccs2)cnn1-c1ccccc1 (stereo not drawn) | n | n | 21 | n | n | n | 26
Cc1ccc(C(=O)COC(=O)c2cc(Cl)nc3ccccc23)cc1C | n | n | n | n | n | n | x
O=C(OCCN1CCOCC1)c1ccc(O)cc1 | x | n | 14 | x | x | n | n
c1ccc(CN2CCOCC2)cc1 | n | n | n | n | n | n | x
CC(=O)Oc1ccc2c(c1)Oc1cc(OC(C)=O)ccc1C21OC(=O)c2ccccc21 | n | x | x | n | n | n | x
Cc1ccc(C)c2[nH]c(=O)c(CN(CC3CCCO3)C(=S)Nc3ccccc3)cc12 (stereo not drawn) | n | x | x | n | x | x | x
CCC(=O)Nc1cccc(NC(=S)NC(=O)c2ccccc2)c1 | n | n | n | n | n | n | x
Cc1ccc(NC(=O)c2ccccc2)cc1C | x | n | n | x | x | n | x
N#Cc1ccc(Cn2cc(C#N)c3ccccc32)cc1 | n | x | x | n | x | x | x
CSc1cc(-c2ccc(Cl)cc2)[nH]c(=O)c1C#N | n | n | 82 | n | n | n | n
CCOC(=O)c1sc(NC(=O)CSc2nc3c(c(-c4ccc(OC)cc4)c2C#N)CCCC3)c(C#N)c1C | n | n | 32 | n | n | n | 22
O=C(CN1Cc2ccccc2C1=O)NC1(c2ccc3c(c2)OCO3)CCCC1 | n | x | x | x | x | x | x
Cc1cccc2cc(C#N)c(SCC#N)nc12 | n | n | 63.2 | n | n | n | 52.8 | RORg DNA counter=n
COc1cccc(NC2=NCC(=O)N2Cc2ccc(F)cc2)c1 | n | x | x | n | x | x | x
N#Cc1nc(-c2ccccc2Cl)oc1N1CCN(C(=O)c2ccco2)CC1 | x | n | 25.1 | x | x | n | n
O=C1NC(=S)SC1=Cc1ccccc1Cl | x | n | n | x | x | n | x
CCC(C)(C)C1CCc2c(sc(NC(=O)c3cccs3)c2C(N)=O)C1 (stereo not drawn) | n | n | 29.1 | x | n | n | n
CCN(CC)c1ccc(CN2CCc3c(nc(N4CC(C)OC(C)C4)[nH]c3=O)C2)c(O)c1 (stereo not drawn) | n | x | x | x | x | x | x
CC(Sc1nc(N2CCOCC2)c2c(c1C#N)CC(C)(C)OC2)C(=O)O (stereo not drawn) | x | n | n | x | x | n | x
CC(C)C(=O)N1CCN(c2ccc(NC(=O)c3ccc([N+](=O)[O-])o3)cc2)CC1 | n | n | n | n | n | n | x
Cc1ccc(NC(=O)CN2CCC(c3nc4ccc(Cl)cc4[nH]3)CC2)cc1C | n | x | x | n | x | x | x
CCc1cc(-c2n[nH]c(C)c2-c2nc3ccccc3s2)c(O)cc1OCC(=O)NN | n | n | 13 | n | n | n | n
N#Cc1cc2c(nc1SCc1ccccc1)CCC2 | n | n | 44.7 | 42.2 | n | n | 24.8
O=C(CSc1nc2ccccc2c(=O)n1-c1ccc(F)c(Cl)c1)Nc1cccc(S(=O)(=O)N2CCOCC2)c1 | n | n | 37.9 | n | n | n | 19.3
SMILES | EP2 modulator | PG9 Ab binder | NR1D1 modulator | EP2 antag | RAM inhibit | SKN-1 block | NR1D1 mod conf | others
COc1ccc(OCC(=O)Nc2cccc(-c3nc4ccccc4o3)c2)cc1 | n | n | 26 | n | n | n | n
CC(=O)c1sc2c(c1OC(=O)c1ccc(Cl)cc1)c(=O)n(-c1ccccc1)c(=S)n2-c1ccccc1 | x | n | 44.7 | x | x | n | n
Cc1occc1-c1nnc(SCC(=O)Nc2ccc(F)cc2)n1Cc1ccco1 | n | x | x | n | x | x | x
CCCNC(=O)/C(C#N)=C1\N=C(NC(=O)c2cccs2)c2ccccc21 | x | n | 30 | x | x | n | 21
CCOc1ccccc1NC(=O)c1nnn(CC(=O)Nc2cc(C)cc(C)c2)c1N | x | n | 21 | x | x | n | 32 | RORg DNA counter=n
O=C(Nc1ccc(O)c(-c2nc3ccccc3s2)c1)c1cccs1 | n | 36.1 | 360.1 | n | n | n | 702.9 | RORg DNA counter=n
